Assay results as given in PubChem BioAssay (NCATS).
Inconclusive results are not listed. Calls of active or inactive are those of the source. Unless noted, calls come from the whole dose curve; as a rule, active = well fitted curve in the direction sought with a large enough effect; inconclusive = small, poorly fitted or top-dose-only effect, or another doubt; inactive = no such curve, though single readings can be large; an effect the other way counts as inactive or inconclusive.

How the values were obtained:
[1] = qHTS assay for measurement of the activity of small molecule inhibitors on Zika virus induced Caspase-3 activity in human astrocytoma cells (AID 1224859)
In short: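 In SNB-19 cells plated at 250 cells/well and grown 16-20 h, compounds were applied 1 h before ZIKV (2 FFU/cell). Six hours later caspase-3/7 luminescence was recorded.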

[2] = qHTS assay to identify small molecule inhibitors of chordoma cells - UCH-1 (AID 1259355); note: nearly all actives have a fitted effect of over 55% in size; note: potency is the fitted concentration of half-maximal effect; series mostly up to about 46 µM
In short: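 Luminescent ATP read-out (CellTiter-Glo, 30min at room temperature) measured viability of UCH-1 cells exposed for 48hr to test drugs at 15 concentrations, co-dosed with a five-agent combination of auranofin, camptothecin, doxorubicin, rubitecan and topotecan.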

[3] = qHTS assay to identify small molecule inhibitors of chordoma cells - UCH-2 (AID 1259356); note: potency is the fitted concentration of half-maximal effect
[4] = P-glycoprotein substrates identified in KB-8-5-11 adenocarcinoma cell line, qHTS therapeutic library screen (AID 1346987); note: nearly all actives have a fitted effect of over 65% in size; note: potency is the fitted concentration of half-maximal effect
In short: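 Steps: plate 500 KB-8-5-11 cells/well in DMEM + 10% FCS (colchicine removed); pin compounds in dose-response; incubate 72 h, 37 degree C, 5% CO2; add CellTiter-Glo, 5 min; read luminescence.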

[5] = Natriuretic polypeptide receptor (hNpr1) antagonism - Pilot counterscreen GloSensor control cell line (AID 1347045; calls by dose curve; note: series mostly up to about 38 µM)
In short: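 Luminescence was read before and 20 min after adding 50 uM SNP, which stimulates soluble guanylyl cyclase. The HEK293 cells expressing the GloSensor cGMP sensor had been preloaded with 2% reagent for 2 h and treated with compound.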

[6] = target: Atrial natriuretic peptide receptor 1 (Homo sapiens) (UniProt P16066); assay: Natriuretic polypeptide receptor (hNpr1) antagonism - Pilot screen (AID 1347049; calls by dose curve;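 note: agonist-evoked cGMP luminescence read 20 min after hNppA addition; series mostly up to about 58 µM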)
In short: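 HEK293 cells co-expressing hNpr1 and the GloSensor pGS-40F cGMP luciferase sensor were preloaded with 2% GloSensor reagent for 2 h. Compounds were added for 30 min at room temperature, then cells were stimulated with 0.1 nM hNppA for 20 min before luminescence readout.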

[7] = P-glycoprotein substrates identified in KB-3-1 adenocarcinoma cell line, qHTS therapeutic library screen (AID 1346986); conditions: outcome: dose series up to 44.5 µM; note: nearly all actives have a fitted effect of over 60% in size
In short: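 Resistance attributable to P-gp was assessed by comparing AC50 in KB-8-5-11 with parental KB-3-1 and by tariquidar reversal. Cells were exposed 72 h and viability read by CellTiter-Glo.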

Measured: Potency

Sequence of Atrial natriuretic peptide receptor 1 (Homo sapiens) (P16066 whole entry, looked up): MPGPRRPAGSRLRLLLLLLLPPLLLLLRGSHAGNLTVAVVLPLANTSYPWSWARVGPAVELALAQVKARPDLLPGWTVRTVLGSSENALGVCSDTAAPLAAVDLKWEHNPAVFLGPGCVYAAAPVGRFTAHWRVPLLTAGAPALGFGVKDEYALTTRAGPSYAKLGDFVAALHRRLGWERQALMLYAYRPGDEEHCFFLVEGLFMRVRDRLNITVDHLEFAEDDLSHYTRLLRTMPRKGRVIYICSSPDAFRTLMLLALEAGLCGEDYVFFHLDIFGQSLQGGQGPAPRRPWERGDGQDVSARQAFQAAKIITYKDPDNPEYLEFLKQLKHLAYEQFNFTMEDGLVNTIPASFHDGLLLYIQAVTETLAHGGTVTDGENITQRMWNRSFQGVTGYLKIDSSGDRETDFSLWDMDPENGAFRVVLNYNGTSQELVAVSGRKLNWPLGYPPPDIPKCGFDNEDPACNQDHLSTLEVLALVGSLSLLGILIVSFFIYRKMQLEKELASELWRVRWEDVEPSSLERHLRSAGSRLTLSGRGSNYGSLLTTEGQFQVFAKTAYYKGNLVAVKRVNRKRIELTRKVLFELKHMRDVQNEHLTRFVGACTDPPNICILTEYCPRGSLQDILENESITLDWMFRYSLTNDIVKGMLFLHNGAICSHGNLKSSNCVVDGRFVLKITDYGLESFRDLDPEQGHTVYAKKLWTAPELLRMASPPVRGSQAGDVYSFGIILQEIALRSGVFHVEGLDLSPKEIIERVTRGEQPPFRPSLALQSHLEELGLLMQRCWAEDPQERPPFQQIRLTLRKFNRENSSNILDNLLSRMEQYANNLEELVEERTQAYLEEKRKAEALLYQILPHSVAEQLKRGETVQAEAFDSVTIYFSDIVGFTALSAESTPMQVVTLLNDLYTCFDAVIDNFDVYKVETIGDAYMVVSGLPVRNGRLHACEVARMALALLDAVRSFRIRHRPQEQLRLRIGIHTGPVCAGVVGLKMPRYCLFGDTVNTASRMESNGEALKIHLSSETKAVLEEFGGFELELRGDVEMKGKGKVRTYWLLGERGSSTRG

CCN(CC)CCCN(c1ccccc1)C1Cc2ccccc2C1
active: [2] 31.6 µM | [3] 23.1 µM | [4] 10.3 µM
inactive: [1] | [5] | [6]

CC(C)NNC(=O)c1ccncc1
not listed: [7]
inactive: all other assays above

O=c1[nH]c(=O)n([C@H]2C[C@H](O)[C@@H](CO)O2)cc1Br
not listed: [7]
inactive: all other assays above

CC(=O)[C@@]1(O)CC[C@H]2[C@@H]3CCC4=CC(=O)CC[C@]4(C)[C@H]3CC[C@@]21C
not listed: [7]
inactive: all other assays above

C[C@@H](O)[C@H]1C(=O)N2C(C(=O)O)=C(SCCN=CN)C[C@H]12
not listed: [7]
inactive: all other assays above

CC(=O)Nc1nnc(S(N)(=O)=O)s1
not listed: [7]
inactive: all other assays above

CCCN(CCC)C(=O)C(CCC(=O)O)NC(=O)c1ccccc1 (stereo not drawn)
not listed: [7]
inactive: all other assays above

COC(=O)[C@@H](N)Cc1ccc(O)c(O)c1
not listed: [7]
inactive: all other assays above

CNCCC(Oc1ccccc1OC)c1ccccc1 (stereo not drawn)
not listed: [7]
inactive: all other assays above

Cc1cc(C)c(/C=C2\C(=O)Nc3ccccc32)[nH]1
not listed: [4]
inactive: all other assays above

CC(=O)OC(C)C[N+](C)(C)C (stereo not drawn)
not listed: [7]
inactive: all other assays above

C[C@]12CCC(=O)C=C1CC[C@@H]1[C@@H]2C(=O)C[C@@]2(C)[C@H]1CC[C@]2(O)C(=O)CO
inactive: [1] | [2] | [3]

Cc1scc2c1N(C(=O)CN1CCN(C)CC1)c1ccccc1NC2=O
not listed: [7]
inactive: all other assays above

CN=C(NC#N)NCCSCc1nc[nH]c1C
not listed: [7]
inactive: all other assays above

CC(C)[N+](C)(CCOC(=O)C1c2ccccc2Oc2ccccc21)C(C)C
not listed: [7]
inactive: all other assays above

CN(C)CCOC(=O)COc1ccc(Cl)cc1
not listed: [7]
inactive: all other assays above

CCN(CC)CCNC(=O)c1ccc(NC(C)=O)cc1
not listed: [7]
inactive: all other assays above

Brc1c(NC2=NCCN2)ccc2nccnc12
not listed: [7]
inactive: all other assays above

CCn1cc(C(=O)O)c(=O)c2cc3c(cc21)OCO3
not listed: [7]
inactive: all other assays above

C(=C\c1ccccc1)/CN1CCN(C(c2ccccc2)c2ccccc2)CC1
not listed: [7]
inactive: all other assays above

C=CCc1ccccc1OCC(O)CNC(C)C (stereo not drawn)
not listed: [7]
inactive: all other assays above

CCCC(C(=O)OCCN(CC)CC)(c1ccccc1)c1ccccc1
active: [4] 13 µM
not listed: [7]
inactive: all other assays above

COc1ccc([C@@H]2Sc3ccccc3N(CCN(C)C)C(=O)[C@@H]2OC(C)=O)cc1
active: [4] 20.6 µM
not listed: [7]
inactive: all other assays above

FC(F)(F)c1ccccc1-n1ccnc1
not listed: [7]
inactive: all other assays above

CCCN1C[C@H](CSC)C[C@@H]2c3cccc4[nH]cc(c34)C[C@H]21
inactive: all assays above

CCOC(=O)C1=C(C)NC(C)=C(C(=O)OC)C1c1cccc(Cl)c1Cl (stereo not drawn)
not listed: [7]
inactive: all other assays above

CCCOc1ccccc1-c1nc2n[nH]nc2c(=O)[nH]1
not listed: [7]
inactive: all other assays above

Cc1ccc(S(=O)(=O)NC(=O)NN2CCCCCC2)cc1
not listed: [7]
inactive: all other assays above

O=C(O)CP(=O)(O)O
not listed: [7]
inactive: all other assays above

NS(=O)(=O)c1cc2c(cc1Cl)NC(C1CC3C=CC1C3)NS2(=O)=O (stereo not drawn)
not listed: [7]
inactive: all other assays above
